Screening data: PubChem, ICCB-Longwood Screening Facility, Harvard Medical School
Ba CapD inh = Bacillus anthracis CapD inhibitors, primary screen, biochemical, fluorescence intensity; CapD gamma-glutamyltranspeptidase (Bacillus anthracis Ames Ancestor); purified CapD enzyme, fluorescence intensity read-out; stronger effect = lower value; z-score (concentration not given with the values); 0.23% of 140,000 active; AID 492967, 2010; in the data active = z-score mostly below about -2.9, no sharp cut-off; inactive = mostly above about -1.9
Large screens that a line does not name were inactive. The entries come from a sample that favours hits as a whole.

Fc1ccc(C2=NC(C(F)(F)F)(C(F)(F)F)N=C(N3CCOCC3)O2)cc1	none
O=C(CCc1nc(-c2ccc(Cl)cc2)no1)N1CCCC1	none
COC(=O)c1ccccc1NC(=O)COc1ccc(OC)cc1	none
OCCN1CCN(CCc2ccccc2)CC1	none
O=C(NCc1ccccc1)Nc1ccccc1	none
Cc1ccc(NC(=O)c2oc3ccc4c(c3c2C)C(=O)CC(C)(C)O4)cc1	none
Cc1ccc(N2C(=O)/C(=C/c3ccc([N+](=O)[O-])cc3)C=C2c2ccccc2)cc1[N+](=O)[O-]	none
NC(CO)C(=O)N/N=C/c1ccc(O)c(O)c1O (configuration not stated)	Ba CapD inh -6.9
O=c1c(N2CCC3(CC2)OCCO3)csc2ccccc12	none
O=C(O)CCN1C(=O)/C(=C2/C(=O)N(CC(=O)O)c3ccc(Br)cc32)SC1=S	none
COc1ccc(NC(=O)c2sc(=S)n3c2[nH]c(=O)c2ccccc23)cc1	none
O=C1CSC(=S)N1/N=C/c1cc(Br)cc(Br)c1O	none
CC1Cc2ccccc2N1S(=O)(=O)c1ccccc1 (configuration not stated)	none
CSC1=NCCN1S(C)(=O)=O	none
O=C(NCCc1ccncc1)OCCOc1ccc2ccccc2c1	none
CC1Cc2ccccc2N1C(=O)c1cccc(C(=O)N2c3ccccc3CC2C)n1 (configuration not stated)	none
CC1=NN(c2ccc(Cl)c(C(=O)O)c2)C(=O)/C1=C/c1cn(Cc2ccccc2)c2ccccc12	none
COc1cc(OC)nc(C(c2ccccc2)N2CCN(CC(=O)N3CCOCC3)CC2)n1 (configuration not stated)	none
CCN(CC)C(=O)COc1ccc(OC)cc1	none
C(=Nc1ccccc1)c1ccccc1	none
COc1ccc2[nH]cc(CCNS(=O)(=O)c3cc(F)c(Br)cc3F)c2c1	none
CCOC(=O)/C(C#N)=C/Nc1cc(C)no1	Ba CapD inh -4.2
CN(C)C(=O)c1cccc2c1NC(c1ccc(Br)cc1)C1CC=CC21 (configuration not stated)	none
CCN1C(=O)c2cccc3c(S(=O)(=O)NC4CCCC4)ccc1c23	none
O=C(NCCSCc1ccco1)Nc1cc(Cl)cc(Cl)c1	none
CCc1ccc(N=Cc2c[nH]c3ccccc23)cc1	none
O=C1CC(c2ccccc2Cl)c2c(ccc3ccccc23)N1 (configuration not stated)	none
CCCCn1c(/N=C/c2nc3ccccc3n2C)nc2ccccc21	none
O=C1CN(c2cc(Cl)cc(Cl)c2)C(=O)CN1/N=C/c1cccnc1	none
Cc1cc(C)c(C=C2C(=O)CCCC2=O)[nH]1	Ba CapD inh -7.6
CC1Cc2ccccc2N1C1=CC(=O)CCC1 (configuration not stated)	Ba CapD inh -5.7
CCCn1c(/N=C/c2c[nH]c3ccccc23)nc2ccccc21	Ba CapD inh -4.1
CC1=NN(c2ccccc2)C(=O)/C1=C/c1coc2ccccc2c1=O	none
COC(=O)/C(C#N)=C/c1ccc(C)o1	none
Cc1cccc(CN2C(=O)/C(=C\c3ccc(C(=O)NCc4cccnc4)cc3)Sc3ccccc32)c1	none
Cc1cc(C)c(C=C2C(=O)OC(C)(C)OC2=O)[nH]1	none
C=CCSc1ncc2c(=S)[nH]c(=S)[nH]c2n1	Ba CapD inh -4.6
COC(CNC(=O)c1ccc(/C=C2/Sc3ccccc3N(Cc3cccc(C)c3)C2=O)cc1)OC	none
O=c1c(N2CCN(c3ccccc3)CC2)csc2ccccc12	none
COC(=O)c1ccc([C@@H]2Nc3c(C)cccc3[C@@H]3C=CC[C@@H]32)cc1	none
CCC(Nc1ccccc1)C(=O)N/N=C/c1ccccc1O (configuration not stated)	none
S=c1[nH]c(=S)c2cnc(N3CCOCC3)nc2[nH]1	none
C=CCOc1cccc(/C=C2/SC(=S)N(CCc3ccccc3)C2=O)c1	none
COc1ccc(CNS(=O)(=O)c2cc(C)ccc2OC)c(OC)c1	none
Cc1ccccc1Nc1coc2ccc3c(C)cc(=O)oc3c12	none
CCCOc1ccc(CSC(=N)N)cc1Br	none
Cc1noc(C)c1C(=O)n1ccc(-c2cccs2)n1	none
O=C(O)c1cc(NC(=O)C2CC2)cc(C(=O)O)c1	none
NC(CO)C(=O)NNCc1ccc(O)c(O)c1O (configuration not stated)	none
O=C(O)C1Nc2c(I)cccc2C2C=CCC12 (configuration not stated)	Ba CapD inh -8.1
CCOc1ccc(OCC)c(CC(C#N)C(=O)OC)c1 (configuration not stated)	none
CC(=O)N1CCc2cccc(NS(=O)(=O)c3cccc(C(F)(F)F)c3)c21	none
Cc1ccc(NC(=O)c2sc(=S)n3c2[nH]c(=O)c2ccccc23)c(C)c1	none
O=C1C(=Cc2ccc([N+](=O)[O-])s2)C(=O)c2ccccc21	none
CCCCN(CC)Cc1ccc(CNC(=S)Nc2cccc(F)c2)o1	none
CCOC(=O)c1c(CN(C)C)n(C)c2cc(Br)c(OC)cc12	none
CCN(CC)c1ncc2c(=S)[nH]c(=S)[nH]c2n1	none
COc1cccc(NNC(=O)C(O)(c2ccc(Cl)cc2)c2ccc(Cl)cc2)c1	none
CCOC(=O)/C(C#N)=C/c1ccccc1	none
CCOC(=O)/C(C#N)=C/Nc1ccn[nH]1	none
CC1=NN(c2ccccc2)C(=O)/C1=C/c1cn(CC(O)CN2CCCCC2)c2ccccc12 (configuration not stated)	Ba CapD inh -4.8
N#C/C(=C\c1cc(Cl)sc1Cl)S(=O)(=O)c1ccccc1	none
C=CCCN1C(=O)c2ccccc2C1=O	none
CC(=O)/C(=C/Nc1ccc(I)cc1)c1ccccc1	none
COC(=O)C1C(=O)NC(SCC(=O)Nc2nccs2)=C(C#N)C1c1ccc(Cl)cc1 (configuration not stated)	none
CCOC(=O)N1CCN(S(=O)(=O)c2ccc(C(=O)Nc3ccc(-c4nc5ccccc5o4)cc3)cc2)CC1	none
CCOC(=O)/C(C#N)=C/Nc1ccc2c(c1)OCO2	none
COC(=O)/C(C#N)=C/c1ccccc1C	Ba CapD inh -4.3
COC(=O)c1ccc(Nc2nc(-c3ccc([N+](=O)[O-])cc3)nc3ccccc23)cc1	none
Cc1cc(C=C2C(=O)CCCC2=O)c(C)n1-c1ccccc1	none
CCCCNC(=O)c1cccc(NC2=NC3CS(=O)(=O)CC3S2)c1 (configuration not stated)	none
CCCCN(CC)Cc1ccc(CNC(=O)Nc2ccccc2)o1	Ba CapD inh -5.1
Cc1nc(N2CCOCC2)c2c(C)c(C(=O)N3CCCc4ccccc43)sc2n1	none
Cc1ccc2scc(N3CCOCC3)c(=O)c2c1	Ba CapD inh -4.2
Cc1cccc(N2CCN(C(=O)c3ccc4c(=O)[nH]c5c(C(=O)NC(C)C)sc(=S)n5c4c3)CC2)c1C	Ba CapD inh -3.9
O=C1CC(Nc2c[nH]c(=O)[nH]c2=O)C(=O)N1c1ccc(Br)cc1 (configuration not stated)	none
O=C1CSC(=S)N1/N=C/c1cccnc1	Ba CapD inh -4
C/C(C=Nc1ccccc1)=C\Nc1ccccc1	Ba CapD inh -5
CC(C)(C)c1ccc(C(=O)N/C(=C\c2ccc([N+](=O)[O-])cc2)C(=O)Nc2ccccc2Cl)cc1	none
CC(=O)NC1=NC(=O)/C(=C/c2ccccc2)S1	none
COC(CNC(=O)c1ccc(/C=C2\Sc3ccccc3N(Cc3ccc(F)cc3)C2=O)cc1)OC	Ba CapD inh -8.5
O=C(NCCCO)Nc1ccc2nc(-c3ccco3)c(-c3ccco3)nc2c1	Ba CapD inh -7.3
CCSc1nnc(NC(=O)c2ccc(OC)cc2OC)s1	none
CCCCN(CC)C(=O)C1c2ccccc2C(=O)N(CCOC)C1c1ccc(F)cc1 (configuration not stated)	none
O=C(Nc1ccc(N2CCOCC2)cc1)Nc1ccc2nc(-c3ccco3)c(-c3ccco3)nc2c1	none
CC(C)C1C(C=C(Cl)Cl)C1C(=O)N1CCN(Cc2ccccc2)CC1 (configuration not stated)	none
